Shown are actives, neighbours in structure and some others; about 14% of the full set was active somewhere.
HCV inh – qHTS Assay for Inhibitors of Hepatitis C Virus (HCV). Huh7.5.1 HCVcc-Cre infection, luciferase reporter, 44 h. hit rate 3.4% among 340,000. AID 651820, 2012. Potency, µM (titrated, usually from 41.8 µM), inactives show top-dose activity change, negative = inhibition, hits mostly inhibitors; note: potency is the fitted concentration of half-maximal effect
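Infectious HCVcc-Cre (~0.5 moi) was added to cells just after compound, with cells seeded 4 h earlier at 1,000 per well. Luciferase activity after 44 h culture reported infection; substrate was incubated 15 min at room temperature before reading.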
Pf growth 48h – Primary qHTS for delayed death inhibitors of the malarial parasite plastid, 48 hour incubation; AID 504832, 2011; P. falciparum luciferase growth in erythrocytes, 48 h; Potency, µM (series often up to 28.7 µM), without a hit: at the highest dose activity change, negative = inhibition, hits mostly inhibitors; hit rate 5.9% among 310,000; note: potency is the fitted concentration of half-maximal effect
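Cell-based growth assay: transgenic P. falciparum expressing firefly luciferase, cultured in red cells within RPMI 1640 containing 0.5% w/v Albumax, 24 mM bicarbonate and gentamycin. A drop in luciferase activity indicates inhibition.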
Pf growth 96h – Primary qHTS for delayed death inhibitors of the malarial parasite plastid, 96 hour incubation. Potency, µM (titrated, usually from 28.7 µM), without a hit: at the highest dose activity change, negative = inhibition, actives largely listed as inhibitors. P. falciparum luciferase reporter growth, 96 h. AID 504834, 2011. hit rate 6.9% among 320,000; note: potency is the fitted concentration of half-maximal effect
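Readout is luminescence from an integrated firefly luciferase in P. falciparum. Red cells, 2% hematocrit and 0.05% parasitemia final, were cultured with compound through two parasite generations (96 hours) at 37 C, 5% CO2.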
HCMV antiviral – qHTS Assay for inhibitors of the human cytomegalovirus (HCMV); HFF cells, HCMV-luciferase reporter, 72 h; hits give low values; activity change, negative = inhibition, % at 57.5 µM; hit rate 4.5% among 410,000; in the data active = activity change below about -60%; inconclusive = no clear call, values can overlap the other calls; inactive = above about -39%
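Two compound doses tested in HFFs infected with HCMV-luciferase, MOI 1 PFU/cell, 72 h at 37C. Lysate luminescence read with OneGlo; data normalized against buffer-only and 10uM Salinomycin inhibitor controls.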
LASV entry inh – qHTS for Inhibitors of binding or entry into cells for Lassa Virus; Lassa virus pseudotype entry inhibition, cell reporter; Potency, µM (series often up to 37.9 µM), for inactives: top-dose activity change, negative = inhibition, actives largely listed as inhibitors; hit rate 1.2% among 300,000; AID 540256, 2011; calls by dose curve; tested in HEK293 cells; note: potency is the fitted concentration of half-maximal effect; nearly all actives have a fitted effect of over 50% in size
MARV entry inh – qHTS for inhibitors of binding or entry into cells for Marburg Virus | Marburg virus pseudotyped entry inhibition, cell reporter | Potency, µM (titrated, usually from 37.8 µM), without a hit: at the highest dose activity change, negative = inhibition, hits mostly inhibitors | hit rate 1.8% among 300,000 | AID 540276, 2011; calls by dose curve; tested in HEK293 cells; note: potency is the fitted concentration of half-maximal effect
Numbers without * were called inactive; ? = inconclusive; nt = no result given; ! = not confirmed by another sample; [ ] = dose if it differs, or a comment. Unless noted, calls come from the whole dose curve; as a rule, active = well fitted inhibition curve with a large enough effect; inconclusive = small, poorly fitted or top-dose-only effect, or another doubt; inactive = no such curve, though single readings can be large or run the other way. % is set by controls: 0 for no effect and ±100 for the full control effect.

SMILES	HCV inh	Pf growth 48h	Pf growth 96h	HCMV antiviral	LASV entry inh	MARV entry inh
COc1cccc(-c2nnn(CC(=O)NC3CCCC3)n2)c1OC	?	-4.2%	9.28µM*	-28.0	15.1%	15.4%
CCOc1ccc(OCC)c2sc(C)nc12	10µM*	5.7%	24.2%	34.3	-6.4%	-3.2%
Cc1ccc(S(=O)(=O)N2C[C@H]3n4c(=O)ccc(=O)n4C[C@H](OC(=O)NCc4ccccc4F)[C@@]3(O)C2)cc1	nt	nt	nt	-102.0*	nt	nt
O=C(c1cc(-c2ccc3c(c2)OCO3)on1)N1CCCCC1	?	201.9%	13.1µM*	39.6	2.82µM*	?
CCN(CC(=O)Nc1ccc(OC)cc1)CC(=O)N1CC(=O)Nc2ccccc21	0.7%	?	?	0.0	nt	nt
Cc1ccc(COC(=O)c2[nH]c3c(c2C)C(=O)CC(c2ccc(Cl)cc2)C3)cc1 (stereo not drawn)	nt	nt	nt	-8.1	15.8%[46.1 µM]	9.8%[46.1 µM]
O=C(CNC(=O)c1ccc2c(c1)OCO2)N/N=C/c1cc(Br)ccc1O	?	11.9%	30.0%	8.6	?	11.2µM*
CCC(=O)NC(c1ccccc1Cl)c1c(O)ccc2ccccc12 (stereo not drawn)	-0.8%	10.4µM*	-20.3%	?	-13.7%	?
C[C@@H](CO)NC(=O)c1[nH]cnc1C(=O)Nc1ccccc1	nt	nt	nt	4.8	nt	nt
Cc1ccc[n+](-c2nc([O-])sc2C=O)c1	-6.1%	5.9%	-1.1%	-21.8	-2.6%	-11.0%[46.1 µM]
CC(C)COc1ccc(N)cc1OCC(C)C	2.82µM*	3.7%	24.4%	-39.2	-0.2%	17.0%[46.1 µM]
O=C(Cc1cccc2ccccc12)N/N=C/c1ccc(OC(=O)/C=C/c2ccco2)cc1	?	11.7µM*	?	?	?	-40.5%
C#CC[N+](C)(C)CCCCCCCCCCCC	?	1.47µM*	0.37µM*	-97.8*	?	?
COc1ccc(C(=O)OCCN2CCCCC2)cc1	16.0%	20.6%	?	-29.2	?	?
Cc1ccc(S(=O)(=O)N2CCOCC2)cc1N/N=C(\C#N)c1nc2ccccc2[nH]1	1.9%	?	3.29µM*	-3.1	nt	1.1%
Cc1ccc(-c2cc(C(=O)NCc3ccccc3)c3c(-c4ccc(C)cc4)[nH]nc3n2)cc1	nt	nt	nt	8.3	16.1%[46.1 µM]	nt
Cc1ccc(CS(=O)(=O)Cc2ccc(C(=O)NCCCN3CC(C)CC(C)C3)o2)cc1 (stereo not drawn)	-11.9%	?	41.0%	-30.2	nt	nt
COc1ccc2[nH]c(C)c(CCNc3ccc(C(F)(F)F)cc3[N+](=O)[O-])c2c1	-9.0%	?	14.7µM*	-19.7	-2.2%	2.51µM*
O=C(CNC(=O)c1ccco1)N/N=C/c1cc(Br)ccc1O	?	6.8%	42.7%	21.6	nt	2µM*
COCCn1c(SCC(=O)N2CCCCC2)nc2c(c1=O)SC(C)C2 (stereo not drawn)	27.1%	?	?	-29.7	3.6%	22.7%
Cc1oc(-c2cccc(Cl)c2)nc1CSCC(=O)NCc1ccccc1Cl	nt	nt	nt	-17.0	6.7%[46.1 µM]	-0.4%[46.1 µM]
COc1ccccc1-c1cc(C(F)(F)F)nc(S(=O)(=O)CCCC(=O)Nc2cc(OC)c(OC)c(OC)c2)n1	nt	nt	nt	-1.8	?	?
CCn1c(SCC(=O)Nc2cccc(C)c2)nc2c(c1=O)SC(C)C2 (stereo not drawn)	?	?	13.1µM*	17.2	-12.5%	?
COc1cc(C(C)=O)ccc1OCC(=O)c1cc(C)n(C2CC2)c1C	-13.8%	?	11.7µM*	9.1	2.6%	?
COc1cc2c(cc1OC)CN(CC(O)c1ccccc1)CC2 (stereo not drawn)	1.8%	?	?	-31.3	17.0%[46.1 µM]	10.4%[46.1 µM]
CCC(=O)NC(c1ccc(OC)cc1)c1c(O)ccc2ccccc12 (stereo not drawn)	-12.5%	?	-17.0%	3.8	nt	nt
CCc1c(C)nc(N)n2c(SCC(=O)Nc3ccccc3OC)nnc12	26.1%	-4.3%	10.4µM*	2.5	-13.3%	10.7%
COc1ccc(OC(C)c2nc3ccccc3[nH]2)cc1 (stereo not drawn)	nt	nt	nt	7.8	-27.9%[46.1 µM]	?

Assay outcomes (PubChem BioAssay)
